# Assay results taken from the supplement of paper PMC10338343.
# ± gives the standard deviation.
# Test system: EfPiwi piRISC loaded with piRNA #1 (26 nt)
# Test: pre-steady-state target cleavage rate (min^-1); auxiliary factor: 500 nM Ephydatia muelleri Gtsf1; guide: piRNA #1 5'p-UGAGGUAGUAGGUUGUAUAGUAUCCA; MIWI and MILI are mouse PIWI proteins and EfPiwi is from a freshwater sponge; tags in brackets are library labels; higher = faster piRNA-guided slicing of the target
# How it was run: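 The method was Cleave-'n-Seq, in which uncleaved targets from a transcribed, DNA-blocked target RNA library were sequenced after exposure to active affinity-purified piRISC carrying one synthetic guide, with or without GTSF1 partner protein. Reactions contained 0.1 nM library, 1 nM piRISC and, where present, 500 nM GTSF1 in HEPES–potassium acetate buffer at 33 °C for 0–8 or 0–960 min. Reads were normalised to depth and to weakly complementary targets, three trials were pooled, and k3 was capped at 0.0001 min^-1. The pre-steady-state cleavage rate came from a burst-and-steady-state fit.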
row,Sequence,pre-steady-state target cleavage rate
1,GGAGAGGAUACUAUGCAACCUACUACCUCA,0.242 ± 0.091
2,GGAGACGAUACUAUACAAGCUACUACCUGA,0.00333 ± 0.0015
3,GGAGACCUAUGAUAUGUACCUACUAUCCUCA,< 0.0001
4,GGAGUGGAUACUAUACAACCUAGUACCACA,0.0035 ± 0.0016
5,GGAGACGAUACUAUACAACCUACAUCCUCA,0.00353 ± 0.0014
6,GGAGAGGAUACUAUACAACCUACAACCUGA,0.00332 ± 0.0014
7,GGAGACCUAAGUAAACAACCUACUACCUCA,0.00575 ± 0.004
8,GGAGACCAUACUAUACAACCUACUUGGUCA,0.00392 ± 0.0029
9,GGAGACCUUACUAUAACAACCUACUACCUCA,0.00893 ± 0.0047
10,GGAGUGGAUACUAUACAACCAUGUACCUCA,0.00412 ± 0.0026
11,GGAGAGGAUACUAUACAACCUACUUGGUCA,0.00425 ± 0.0034
12,GGAGACCUUACUAUACAAACCUACUACCUCA,0.0103 ± 0.0047
13,GGAGUGGAAACUAUACAACCAACUACCUCA,0.0049 ± 0.0032
14,GGAGAGGAUACUAUACAACCUGACUACCUCA,0.00442 ± 0.0022
15,GGAGAGGAUACUAUACAACCUACCACCUCA,0.00459 ± 0.002
16,GGAGACCUUACUAUACAACCACUACCUCA,0.0103 ± 0.0057
17,GGAGACGUUACUAUACAUCCUACUACCUCA,0.00676 ± 0.003
18,GGAGACCUUACUAUACAACGCUACUACCUCA,0.00566 ± 0.0038
19,GGAGAGGAUACAAAACAACCUACUACCUCA,0.00656 ± 0.0047
20,GGAGACGAUACUAUACAGACCUACUACCUCA,0.0101 ± 0.0034

row,Sequence,pre-steady-state target cleavage rate
1,GGAGUGGAUACUAUACACCCUACUACCUCA,0.0673 ± 0.023
2,GGAGACGAUACUAUACAACCCUACUACCUCA,0.00604 ± 0.0029
3,GGAGAGGAUACUAUACAACCAAGUACCUCA,0.00282 ± 0.002
4,GGAGUGGAUACUAUACAACCUACUAGCACA,0.00246 ± 0.0018
5,GGAGAGGAUACUAUACAACCUACAACGUCA,0.00371 ± 0.0017
6,GGAGACGAUACUAUAGAACCUAGUACCUCA,0.0018 ± 0.0015
7,GGAGACCUAUCUAUAACAACCUACUACCUCA,0.00453 ± 0.0037
8,GGAGACCAAACUAUACAACCUUCUACCUCA,0.00406 ± 0.0026
9,GGAGACCUAUGAUUACAACCUACUCACCUCA,< 0.0001
10,GGAGACCUAUCUAUACAACCCACUACCUCA,0.00474 ± 0.0043
11,GGAGACCUAUGAUAUGUACCAACUACCACA,< 0.0001
12,GGAGACCAUACUAUAAAACCUACUACCUCA,0.00433 ± 0.0026
13,GGAGACCUAACUAUACAACCUUCUACCUGA,0.00465 ± 0.0036
14,GGAGACGAUACUAUUCAACCUACUACGUCA,0.00311 ± 0.0016
15,GGAGAGGAUACUAUACCAACCUACUACCUCA,0.00837 ± 0.0039
16,GGAGACGAUACUAUACAACCUACUACUCUCA,0.00563 ± 0.0022
17,GGAGACCUAUGAUAUGUUGCAACUACCACA,< 0.0001
18,GGAGAGGAAACUAUACAACCAACUACCUCA,0.00523 ± 0.0026
19,GGAGAGGAUACUAUACAAGCCUACUACCUCA,0.00835 ± 0.005
20,GGAGACCUAUCUAUACAACCUAGUACGUCA,0.00316 ± 0.0024
